# The source made the active and inactive calls. Unless noted, no stated cut-off is given here; in the data, active means inhibition above about 80%; inactive means the rest.
# Columns and labels:
# [1] = LFS_MB_P medulloblastoma growth inhibition, cell-based, chromothripsis tumors, cisplatin or BGB combos (AID 1671449); conditions: LFS_MB_P medulloblastoma cells;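 further: cells exposed for 96 hours; 0% = vehicle DMSO and 100% = killing by high DMSO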
# [2] = HDN33 neuroblastoma growth inhibition, cell-based, chromothripsis tumors, cisplatin or BGB combos (AID 1671450); conditions: HDN33 neuroblastoma cells, stronger effect = higher value;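 further: cells exposed to compound for four days; 0% = vehicle DMSO and 100% = cell killing by high DMSO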
# [3] = ICB984 medulloblastoma cell growth inhibition, synergistic combos for chromothripsis tumors, cisplatin or BGB combos (AID 1671451; call rule not given here;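 further: cells exposed for 96 hours before readout; 0% = vehicle DMSO and 100% = killing by high DMSO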); conditions: ICB984 medulloblastoma cells, drug combinations, stronger effect = higher value
# [4] = LFS_MB_1R medulloblastoma cell growth inhibition, synergistic combos for chromothripsis tumors, cisplatin or BGB combos (AID 1671452); conditions: LFS_MB_1R medulloblastoma cells, stronger effect = higher value;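 further: cells exposed for 96 hours before readout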
# [5] = HTB85 osteosarcoma cell growth inhibition, synergistic combos for chromothripsis tumors, BGB or cisplatin IC20 combos (AID 1671453); conditions: HTB85 osteosarcoma cells, drug combinations, stronger effect = higher value;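 further: cells exposed for 96 hours before readout; 0% = vehicle DMSO and 100% = high DMSO killing control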
# [6] = CRL2098 osteosarcoma cell growth inhibition, synergistic combos for chromothripsis tumors, BGB or cisplatin IC20 combos (AID 1671454); conditions: CRL2098 osteosarcoma cells, drug combinations, stronger effect = higher value;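 further: cells exposed for 96 h before readout; 0% = vehicle DMSO and 100% = killing by high DMSO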
# [7] = HD-MB03 medulloblastoma cell growth inhibition, synergistic combos for chromothripsis tumors, BGB or cisplatin IC20 combos (AID 1671455; in the data active means inhibition above about 83%;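 further: 0% = vehicle DMSO and 100% = high DMSO as cytotoxic control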); conditions: HD-MB03 medulloblastoma cells, stronger effect = higher value
# [8] = UWB1.289 ovarian carcinoma cell growth inhibition, synergistic combos for chromothripsis tumors, BGB or cisplatin combos (AID 1671456); conditions: UWB1.289 ovarian carcinoma cells, stronger effect = higher value;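 further: cells exposed to compound for four days; 0% = vehicle DMSO and 100% = killing by high DMSO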
# [9] = LFS_MB_2R medulloblastoma cell growth inhibition, synergistic combos for chromothripsis tumors, cisplatin combos (AID 1671457); conditions: LFS_MB_2R medulloblastoma cells, stronger effect = higher value;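 further: cells exposed to compound for four days before readout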
# [10] = MDA-MB-436 breast carcinoma cell growth inhibition, synergistic combos for chromothripsis tumors, BGB or cisplatin combos (AID 1671458; call rule not given here;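 further: cells exposed for 96 hours; 0% = vehicle DMSO and 100% = killing by high DMSO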); conditions: MDA-MB-436 breast carcinoma growth inhibition, drug combinations, stronger effect = higher value
# [11] = UWB1.289_BRCA1 ovarian cancer growth, cell-based, BGB or cisplatin combinations (AID 1671459); conditions: UWB1.289 BRCA1 ovarian carcinoma, drug combinations, stronger effect = higher value
# [12] = human astrocyte viability loss, single and combined drugs, cytotoxicity control for chromothriptic childhood tumor combination screen, cell-based, BGB or cisplatin IC20 combos (AID 1671460); conditions: Human astrocytes, drug combinations, stronger effect = higher value;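 further: cells exposed to compounds for 96 hours before viability readout; 0% = vehicle and 100% = killing control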
# [13] = growth inhibition of BT084 medulloblastoma cells, cell-based, ICGC_MB145, cisplatin and BGB IC40 combos (AID 1671461); conditions: drug combinations, stronger effect = higher value;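 further: cells exposed to drugs for 96 hours; 0% = vehicle DMSO and 100% = high DMSO full killing control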
# [14] = growth inhibition of RCMB18 medulloblastoma cells, cell-based, cisplatin and BGB IC40 combos (AID 1671462); conditions: stronger effect = higher value;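 further: cells exposed to compound for four days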
# [15] = growth inhibition of CRL1545 osteosarcoma cells, cell-based, cisplatin and BGB IC20 combos (AID 1671464); conditions: stronger effect = higher value;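 further: cells exposed to compound for 96 hours before readout; 0% = vehicle DMSO and 100% = high DMSO killing control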
# [16] = at 0.5 µM, stronger effect = higher value
# [17] = measured here: combination with BGB IC20, at 0.005 µM
# [18] = measured here: combination with BGB IC40, at 0.005 µM
# [19] = measured here: combination with BGB IC40, at 0.05 µM
# [20] = measured here: combination with cisplatin, at 0.5 µM, stronger effect = higher value
# [21] = measured here: combination with cisplatin, at 5 µM, stronger effect = higher value
# [22] = measured here: with BGB IC20 combination, at 0.5 µM
# [23] = measured here: with cisplatin IC20 combination, at 0.5 µM
# [24] = measured here: 5 uM single agent, at 5 µM
# [25] = measured here: combination with cisplatin, at 0.5 µM
# [26] = measured here: combination with cisplatin, at 5 µM
# [27] = measured here: with BGB IC20, at 0.5 µM
# [28] = measured here: with BGB IC20, at 5 µM
# [29] = measured here: with cisplatin IC20, at 0.5 µM
# [30] = measured here: with cisplatin IC20, at 5 µM
# [31] = measured here: combination with BGB at IC20, at 0.5 µM
# [32] = measured here: combination with cisplatin at IC20, at 0.5 µM
# [33] = measured here: combo with BGB at IC20, at 0.5 µM
# [34] = measured here: combo with cisplatin at IC20, at 0.5 µM
# [35] = measured here: inhibition with BGB combination, at 0.05 µM
# [36] = measured here: inhibition with cisplatin combination, at 0.05 µM
# [37] = measured here: BGB combination, at 0.5 µM
# [38] = measured here: BGB combination, at 5 µM
# [39] = measured here: cisplatin combination, at 0.5 µM
# [40] = measured here: cisplatin combination, at 5 µM
# [41] = BGB combination, concentration series, at 5 µM
# [42] = cisplatin combination, concentration series, at 5 µM
# [43] = measured here: combo with BGB IC20, at 0.5 µM
# [44] = measured here: combo with cisplatin IC20, at 0.5 µM
# [45] = cisplatin combination, at 0.5 µM
# [46] = measured here: BGB IC40 combination 0.05 uM, at 0.05 µM
# [47] = measured here: BGB IC40 combination, at 0.05 µM
smiles,measurement,setting,value
C#CCC(CCCCCC)C(=O)O (stereo unspecified),inhibition,[1]; [16],5.69% (inactive)
same,inhibition,[1]; [17],3.1%
same,inhibition,[1]; [18],30.2%
same,inhibition,[1]; [19],36.1%
same,inhibition,[1]; [20],3.27%
same,inhibition,[1]; [21],-9.45%
same,inhibition,"[2]; BGB combo, at 5 µM",13.8%
same,inhibition,[2]; at 0.5 µM,8.32% (inactive)
same,inhibition,"[2]; cisplatin combo, at 5 µM",-0.039%
same,inhibition,[2]; [22],10.2%
same,inhibition,[2]; [23],-1.96%
same,inhibition,"[2]; single agent, at 5 µM",-0.563%
same,inhibition,"[3]; BGB IC20 combo, at 0.005 µM",-2.69%
same,inhibition,"[3]; BGB IC40 combo, at 0.005 µM",-16%
same,inhibition,"[3]; BGB IC40 combo, at 0.05 µM",-11.6%
same,inhibition,[3]; at 0.5 µM,-6.37% (inactive)
same,inhibition,"[3]; cisplatin combo, at 0.05 µM",-16%
same,inhibition,"[3]; cisplatin combo, at 0.5 µM",-14.1%
same,inhibition,"[3]; cisplatin combo, at 5 µM",-27.6%
same,inhibition,[3]; [24],-4.43%
same,inhibition,[4]; at 0.5 µM,3.82% (inactive)
same,inhibition,[4]; [19],-10%
same,inhibition,[4]; [25],-6.41%
same,inhibition,[4]; [26],2.32%
same,inhibition,[5]; at 0.5 µM,6.28% (inactive)
same,inhibition,[5]; [27],4.58%
same,inhibition,[5]; [28],-11%
same,inhibition,[5]; [29],-9.52%
same,inhibition,[5]; [30],-7.57%
same,inhibition,"[5]; single agent, at 5 µM",22.7%
same,inhibition,[6]; at 0.5 µM,2.92% (inactive)
same,inhibition,[6]; [31],26.1%
same,inhibition,[6]; [32],6.9%
same,inhibition,[7]; at 0.5 µM,3.15% (inactive)
same,inhibition,[7]; [33],0.099%
same,inhibition,[7]; [34],2.13%
same,inhibition,[8]; at 0.5 µM,4.47% (inactive)
same,inhibition,[8]; [35],5.84%
same,inhibition,[8]; [36],2.18%
same,inhibition,[9]; at 0.5 µM,-4.49% (inactive)
same,inhibition,[9]; [25],5.98%
same,inhibition,[9]; [26],6.31%
same,inhibition,[10]; at 0.5 µM,-1.28% (inactive)
same,inhibition,[10]; [37],-4.71%
same,inhibition,[10]; [38],-7.63%
same,inhibition,[10]; [39],-0.109%
same,inhibition,[10]; [40],-1.88%
same,inhibition,[11]; [41],-4.85%
same,inhibition,[11]; at 0.5 µM,3.74% (inactive)
same,inhibition,[11]; [42],16.5%
same,inhibition,[12]; at 0.5 µM,6.72% (inactive)
same,inhibition,[12]; [43],20.5%
same,inhibition,[12]; [44],9.45%
same,inhibition,[13]; at 0.5 µM,8.59% (inactive)
same,inhibition,[13]; [45],9.78%
same,inhibition,"[13]; cisplatin combination, at 5 µM",1.82%
same,inhibition,[13]; [46],2.2%
same,inhibition,"[13]; single agent, at 5 µM",14.4%
same,inhibition,[14]; at 0.5 µM,-5.37% (inactive)
same,inhibition,"[14]; cisplatin combo, at 5 µM",23.5%
same,inhibition,[14]; [47],5.44%
same,inhibition,[14]; [25],22%
same,inhibition,"[14]; single agent, at 5 µM",-15.4%
same,inhibition,[15]; at 0.5 µM,-23% (inactive)
same,inhibition,[15]; [22],-43.7%
same,inhibition,[15]; [23],-12.7%
same,inhibition,"[15]; single agent, at 0.05 µM",0.433%
same,inhibition,"[15]; single agent, at 5 µM",16.3%
N#Cc1ccc(OC2CCC(NC(=O)CCSc3nc4ccccc4c(=O)[nH]3)CC2)cc1 (stereo unspecified),inhibition,[1]; [16],-11.7% (inactive)
same,inhibition,[1]; [17],-15.6%
same,inhibition,[1]; [18],-25.5%
same,inhibition,[1]; [19],-19.3%
same,inhibition,[1]; [20],-29.6%
same,inhibition,[1]; [21],-57.3%
same,inhibition,"[2]; BGB combo, at 5 µM",8.7%
same,inhibition,[2]; at 0.5 µM,15.1% (inactive)
same,inhibition,"[2]; cisplatin combo, at 5 µM",37.4%
same,inhibition,[2]; [22],12.5%
same,inhibition,[2]; [23],15.6%
same,inhibition,"[2]; single agent, at 5 µM",35.9%
same,inhibition,"[3]; BGB IC20 combo, at 0.005 µM",-4.21%
same,inhibition,"[3]; BGB IC40 combo, at 0.005 µM",-8.75%
same,inhibition,"[3]; BGB IC40 combo, at 0.05 µM",7.9%
same,inhibition,[3]; at 0.5 µM,-30.9% (inactive)
same,inhibition,"[3]; cisplatin combo, at 0.05 µM",4.58%
same,inhibition,"[3]; cisplatin combo, at 0.5 µM",-24.9%
same,inhibition,"[3]; cisplatin combo, at 5 µM",-26.6%
same,inhibition,[3]; [24],2.34%
same,inhibition,[4]; at 0.5 µM,-15.5% (inactive)
same,inhibition,[4]; [19],-12.5%
same,inhibition,[4]; [25],-1.66%
same,inhibition,[4]; [26],-48.1%
same,inhibition,[5]; at 0.5 µM,8.65% (inactive)
same,inhibition,[5]; [27],1.42%
same,inhibition,[5]; [28],-9.23%
same,inhibition,[5]; [29],9.73%
same,inhibition,[5]; [30],-13.4%
same,inhibition,"[5]; single agent, at 5 µM",12.3%
same,inhibition,[6]; at 0.5 µM,-13.9% (inactive)
same,inhibition,[6]; [31],25.6%
same,inhibition,[6]; [32],-58.5%
same,inhibition,[7]; at 0.5 µM,5.55% (inactive)
same,inhibition,[7]; [33],2.46%
same,inhibition,[7]; [34],7.46%
same,inhibition,[8]; at 0.5 µM,13.3% (inactive)
same,inhibition,[8]; [35],-10.8%
same,inhibition,[8]; [36],9.73%
same,inhibition,[9]; at 0.5 µM,-13.3% (inactive)
same,inhibition,[9]; [25],-14.4%
same,inhibition,[9]; [26],-3.9%
same,inhibition,[10]; at 0.5 µM,3.61% (inactive)
same,inhibition,[10]; [37],-7.72%
same,inhibition,[10]; [38],-9.87%
same,inhibition,[10]; [39],1.31%
same,inhibition,[10]; [40],0.512%
same,inhibition,[11]; [41],24.2%
same,inhibition,[11]; at 0.5 µM,9.54% (inactive)
same,inhibition,[11]; [42],-12.4%
same,inhibition,[12]; at 0.5 µM,37.4% (inactive)
same,inhibition,[12]; [43],26.2%
same,inhibition,[12]; [44],40.6%
same,inhibition,[13]; at 0.5 µM,0.647% (inactive)
same,inhibition,[13]; [45],-17.2%
same,inhibition,"[13]; cisplatin combination, at 5 µM",-3.13%
same,inhibition,[13]; [46],-41.1%
same,inhibition,"[13]; single agent, at 5 µM",-16.5%
same,inhibition,[14]; at 0.5 µM,7.33% (inactive)
same,inhibition,"[14]; cisplatin combo, at 5 µM",-24.6%
same,inhibition,[14]; [47],-11.2%
same,inhibition,[14]; [25],27.6%
same,inhibition,"[14]; single agent, at 5 µM",-12.9%
same,inhibition,[15]; at 0.5 µM,-30% (inactive)
same,inhibition,[15]; [22],-19.6%
same,inhibition,[15]; [23],-37.4%
same,inhibition,"[15]; single agent, at 0.05 µM",34.4%
same,inhibition,"[15]; single agent, at 5 µM",4.49%
